The results in this text go back to PubChem BioAssay (NCATS).

In experiment [1] the target is Catechol O-methyltransferase (Homo sapiens) (UniProt P21964). As to the kind of experiment: Confirmatory Screen for Target Class Profiling of Small Molecule Inhibitors of Methyltransferases (AID 1745852; calls by dose curve; further: potency means the concentration at half of the fitted maximal effect; on activity change, negative = inhibition: on the % scale 0 is the no-effect control and ±100 the full control effect). As to conditions: MTase-Glo luminescence, SAH detection, recombinant enzyme; measured here: COMT max response; stronger effect = lower value.
Catechol O-methyltransferase (Homo sapiens), sequence (P21964 whole entry, looked up): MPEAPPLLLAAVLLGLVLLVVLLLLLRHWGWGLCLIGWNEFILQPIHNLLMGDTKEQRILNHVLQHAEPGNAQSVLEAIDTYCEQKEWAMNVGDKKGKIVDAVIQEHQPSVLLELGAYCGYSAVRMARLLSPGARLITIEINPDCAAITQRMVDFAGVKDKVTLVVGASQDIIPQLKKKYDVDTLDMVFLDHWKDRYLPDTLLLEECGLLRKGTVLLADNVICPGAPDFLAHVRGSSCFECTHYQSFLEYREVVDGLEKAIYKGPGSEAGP
Experiment [2] addresses Guanidinoacetate N-methyltransferase (Homo sapiens) (UniProt Q14353). The description is as above. The settings on record: MTase-Glo luminescence, SAH detection, recombinant enzyme; activity change, negative = inhibition: at 57.3 µM (top of the series) unless noted; series mostly up to 57.3 µM.
Experiment [3] has as its target Nicotinamide N-methyltransferase (Homo sapiens) (UniProt P40261). Described as above. As to conditions: MTase-Glo luminescence, SAH detection, recombinant enzyme; measured here: NNMT max response; stronger effect = lower value.
The target of experiment [4] is Phenylethanolamine N-methyltransferase (Homo sapiens) (UniProt P11086). Described as above. As to conditions: MTase-Glo luminescence, SAH detection, recombinant enzyme; measured here: PNMT max response; stronger effect = lower value.
Phenylethanolamine N-methyltransferase (Homo sapiens), sequence (P11086 whole entry, looked up): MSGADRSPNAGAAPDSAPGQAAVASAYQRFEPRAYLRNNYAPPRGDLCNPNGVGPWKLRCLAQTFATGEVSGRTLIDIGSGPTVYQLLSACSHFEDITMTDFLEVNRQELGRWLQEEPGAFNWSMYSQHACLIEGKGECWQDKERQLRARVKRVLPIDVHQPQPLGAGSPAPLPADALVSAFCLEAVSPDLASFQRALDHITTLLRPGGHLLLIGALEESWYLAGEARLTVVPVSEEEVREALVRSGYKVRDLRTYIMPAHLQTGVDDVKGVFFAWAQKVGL
The target in experiment [5] is Glutathione peroxidase 1 (Homo sapiens) (UniProt P07203). As to the kind of experiment: Primary qHTS Assay for Inhibitors of Recombinant Selenoprotein Glutathione Peroxidase 1 (GPX1) (AID 1845191). Further: nearly all actives have a fitted effect of over 65% in size. Further: potency means the concentration at half of the fitted maximal effect. As to conditions: recombinant GPX1, GR-coupled NADPH fluorescence, 15 min; series mostly up to 48.8 µM. Summed up:
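GPX1 10 nM, GR 100 nM, GSH 1 mM, NADPH 0.5 mM, CHP 0.5 mM (final). 30-min cpd preincubation, RT. Ex340/Em450 read t=0, t=15 min.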

Experiment [6] can be described thus: NCATS anti-infectives library activity on HEK293 viability as a counter-qHTS vs the C. elegans viability qHTS (AID 1745854).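 Further: HEK293 cells exposed to compounds for 24 hr before the viability read; on the % scale 0 is the no-effect control and ±100 the full control effect.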 As to conditions: HEK293 viability counter-screen; series mostly up to 41.8 µM. Summed up: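 Compound titrations (final up to 41.7 uM) were incubated with HEK293 cells for 24 hr at 37C under 5% CO2. Viable cells were quantified with CellTiter-Glo after 10 min at ambient temperature.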
For orientation: qHTS replaces the single test concentration by a dilution series.

Experiment [7] deals with Cytochrome P450 1A2 (Homo sapiens) (UniProt P05177). In words: p450-cyp1a2 (AID 410; calls by dose curve; further: potency means the concentration at half of the fitted maximal effect). As to conditions: recombinant CYP1A2, luciferin-ME demethylation, luminescence; series mostly up to 57 µM. Summed up:
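Read-out is luminescence from luciferin produced by CYP1A2 demethylation of Luciferin-ME (100uM, at Km). Detection reagent stopped the 60 min NADPH-dependent reaction; signals were normalized to 57 uM furafylline.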

In experiment [8] the target is Glucocorticoid receptor (Homo sapiens) (UniProt P04150). As to the kind of experiment: GR-GFP Redistribution (AID 450;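 active means compounds whose dose series gives a full or clear partial fitted curve of increased nuclear translocation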; further: potency means the concentration at half of the fitted maximal effect). As to conditions: U2OS GR-GFP nuclear translocation, laser cytometry, 2 h.
Glucocorticoid receptor (Homo sapiens), sequence (P04150 whole entry, looked up, the tested form may be a part): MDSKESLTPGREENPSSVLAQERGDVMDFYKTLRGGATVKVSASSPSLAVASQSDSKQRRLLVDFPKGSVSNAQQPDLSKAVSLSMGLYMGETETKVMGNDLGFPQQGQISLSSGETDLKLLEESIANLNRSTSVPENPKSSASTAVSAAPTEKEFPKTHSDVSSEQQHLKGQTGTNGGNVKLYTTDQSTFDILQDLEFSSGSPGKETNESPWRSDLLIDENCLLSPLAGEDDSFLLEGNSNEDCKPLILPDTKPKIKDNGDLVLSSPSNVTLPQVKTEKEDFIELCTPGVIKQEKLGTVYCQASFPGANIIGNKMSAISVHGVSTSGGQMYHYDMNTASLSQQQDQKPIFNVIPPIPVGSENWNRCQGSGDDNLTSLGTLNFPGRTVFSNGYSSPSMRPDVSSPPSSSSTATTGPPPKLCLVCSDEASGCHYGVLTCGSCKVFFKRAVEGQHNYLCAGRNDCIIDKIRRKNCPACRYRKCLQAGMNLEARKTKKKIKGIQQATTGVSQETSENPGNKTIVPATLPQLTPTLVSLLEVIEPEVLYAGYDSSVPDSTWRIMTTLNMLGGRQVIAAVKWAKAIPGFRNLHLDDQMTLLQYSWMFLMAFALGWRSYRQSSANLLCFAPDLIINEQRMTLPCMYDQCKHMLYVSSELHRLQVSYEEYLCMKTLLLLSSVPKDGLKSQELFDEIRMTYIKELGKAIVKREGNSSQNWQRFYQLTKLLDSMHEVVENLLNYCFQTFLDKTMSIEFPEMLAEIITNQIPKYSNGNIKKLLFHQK
For experiment [9] the target is unchanged. In words: GR-EFC Redistribution (AID 451; calls by dose curve; further: potency means the concentration at half of the fitted maximal effect). The settings on record: CHO-K1 GR-EFC translocation, beta-gal luminescence, 2 h. Summed up: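 CHO-K1 cells stably expressing nuclear-localized β-gal enzyme acceptor and GR fused C-terminally to the enzyme donor fragment; ligand-driven nuclear translocation restores β-gal by complementation. Compounds titrated up to 46 uM final, 2 h at 37 °C; luminescence read.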

Experiment [10] has as its target Mitogen-activated protein kinase 10 (Mus musculus) (UniProt Q61831). In words: JNK3 AlphaScreen Assay (AID 530; active means well fitted curve in either direction with a large enough effect, not every such curve was filed as active;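 further: kinase came from lysate of stimulated human HepG2 cells; on the % scale 0 is the no-effect control and ±100 the full control effect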). As to conditions: JNK3 lysate, c-Jun phosphorylation; series mostly up to 57.1 µM. The method, boiled down: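 Biotinylated GST-cJun(1-79) served as substrate for JNK3 in HepG2 lysates stimulated with IL-1beta and TNF-alpha. ATP was 10 uM final, pH 7.6. Ser73 phosphorylation was quantified by AlphaScreen (680 nm excitation).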
Background: In Alpha technology, singlet oxygen from a donor bead excites a nearby acceptor bead.

The target of experiment [11] is 3',5'-cyclic-AMP phosphodiesterase 4B (Homo sapiens) (UniProt Q07343). In words: qHTS Assay for Inhibitors of PDE-IV (AID 607; active means well fitted activation curve with a large enough effect in the main read-out, with a control signal flat, not every such curve was filed as active; further: % of control where 0% means no effect). As to conditions: HEK293 ACTOne CNG channel cells, membrane potential fluorescence; series mostly up to 22.9 µM. Summed up: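 Cell-based read-out of cAMP via a modified cyclic nucleotide-gated channel and membrane potential dye (535/590 nm) in HEK293 cells expressing PDE4 endogenously. Compounds tested up to 22.9 uM final; 100 uM RO 20-1724 reference.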

In experiment [12] the target is Cytochrome P450 2C9 (Homo sapiens) (UniProt P11712). In words: qHTS Assay for Inhibitors and Substrates of Cytochrome P450 2C9 (AID 883). Further: on the % scale 0 is the no-effect control and ±100 the full control effect; nearly all actives have a fitted effect of over 60% in size. As to conditions: recombinant CYP2C9, luciferin-H luminescence, 60 min; series mostly up to 57.1 µM. Summed up: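 Human CYP2C9 (10nM) hydroxylated Luciferin-H (100uM, at its KM) to luciferin in 25mM KPO4. Compound was preincubated 10 min at 37C, then NADPH regeneration started a 60 min reaction at 37C. Luminescence was read after detection reagent, normalized to 57uM sulphaphenazole.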
Cytochrome P450 2C9 (Homo sapiens), sequence (P11712 whole entry, looked up): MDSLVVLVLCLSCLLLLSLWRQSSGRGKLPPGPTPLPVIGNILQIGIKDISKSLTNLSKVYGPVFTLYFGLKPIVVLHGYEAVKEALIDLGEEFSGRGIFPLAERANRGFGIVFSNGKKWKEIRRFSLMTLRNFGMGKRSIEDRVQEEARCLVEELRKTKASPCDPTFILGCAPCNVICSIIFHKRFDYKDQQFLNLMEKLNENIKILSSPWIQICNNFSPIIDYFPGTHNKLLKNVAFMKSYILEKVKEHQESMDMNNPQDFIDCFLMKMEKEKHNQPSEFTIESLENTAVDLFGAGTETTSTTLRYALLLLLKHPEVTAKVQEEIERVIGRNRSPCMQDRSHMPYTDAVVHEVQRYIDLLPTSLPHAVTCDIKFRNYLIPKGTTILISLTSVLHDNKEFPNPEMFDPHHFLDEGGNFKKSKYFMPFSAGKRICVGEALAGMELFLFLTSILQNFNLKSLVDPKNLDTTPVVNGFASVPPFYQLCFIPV

Experiment [13] has as its target Cytochrome P450 3A4 (Homo sapiens) (UniProt P08684). As to the kind of experiment: qHTS Assay for Inhibitors and Substrates of Cytochrome P450 3A4 (AID 884). Further: potency means the concentration at half of the fitted maximal effect; nearly all actives have a fitted effect of over 50% in size. The settings on record: recombinant CYP3A4, Luciferin-PPXE luminescence; series mostly up to 57.1 µM. Summed up: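 Luminescent readout of luciferin produced by CYP3A4 (20 nM) dealkylation of Luciferin-PPXE, 25 uM (its KM). NADPH-driven reaction ran 60 min at RT after 10 min compound preincubation; data scaled to 57 uM ketoconazole as 100% inhibition.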

Experiment [14] has the same target. As to the kind of experiment: qHTS Assay for Activators of Cytochrome P450 3A4 (AID 885). Further: nearly all actives have a fitted effect of over 65% in size. The settings on record: recombinant CYP3A4, Luciferin-PPXE luminescence, 60 min; series mostly up to 57.1 µM. The method, boiled down: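 Luminescent readout of luciferin formed from 25 uM Luciferin-PPXE (KM level) by 20 nM CYP3A4 in 200 mM KPO4, with 60 min NADPH-driven reaction at room temperature after 10 min compound exposure. Ketoconazole (57 uM) defined 100% inhibition.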

For experiment [15], the target named is Cytochrome P450 2D6 (Homo sapiens) (UniProt P10635). In words: qHTS Assay for Inhibitors and Substrates of Cytochrome P450 2D6 (AID 891).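 Further: luciferin methyl ether substrate demethylated by CYP2D6 with NADPH regeneration; on the % scale 0 is the no-effect control and ±100 the full control effect; nearly all actives have a fitted effect of over 60% in size.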 As to conditions: recombinant CYP2D6, luciferin-ME EGE luminescence; series mostly up to 57.1 µM. The method, boiled down:
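Luminescent read-out of luciferin formed by 5 nM human CYP2D6 demethylating 30 uM Luciferin-ME EGE (Km level) over 60 min at room temperature after NADPH regeneration addition. Data normalized to full inhibition by 1.43 uM quinidine.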

For experiment [16], the target named is Cytochrome P450 2C19 (Homo sapiens) (UniProt P33261). In words: qHTS Assay for Inhibitors and Substrates of Cytochrome P450 2C19 (AID 899). Further: on the % scale 0 is the no-effect control and ±100 the full control effect; nearly all actives have a fitted effect of over 60% in size. The settings on record: recombinant CYP2C19, luciferin-H EGE luminescence; series mostly up to 57.1 µM. The method, boiled down:
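Human CYP2C19 (5nM) with Luciferin-H EGE at 10uM (its KM) in 50mM KPO4 was preincubated with compound for 10 min at 37C. NADPH regeneration started a 60 min 37C reaction. Luciferin was read by luminescence, normalized to 57uM ketoconazole.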

Experiment [17] deals with DNA dC->dU-editing enzyme APOBEC-3G (Homo sapiens) (UniProt Q9HC16). As to the kind of experiment: qHTS for inhibitors of Vif-A3G interactions: Validation (AID 588379). Further: 0% is about no effect. As to conditions: Vif-A3G protein interaction assay; series mostly up to 46.1 µM. Summed up:
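Yellow fluorescence (Ex 488, Em 500-530) of Vif-coexpressing HeLa A3G-eYFP cells, scanned by Acumen cytometer, reports blocked A3G degradation. Cells plated at 700/well overnight at 37 deg C before compound addition, then a further overnight compound incubation at 37 deg C.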

Results filed as inconclusive are left out. The source made the active and inactive calls. Unless noted, the call rests on the fitted dose curve; in most records, active means well fitted curve in the direction sought with a large enough effect; inconclusive means small, poorly fitted or top-dose-only effect, or another doubt; inactive means no such curve, though single readings can be large; an effect the other way counts as inactive or inconclusive.

Glutathione peroxidase 1 (Homo sapiens), sequence (P07203 whole entry, looked up): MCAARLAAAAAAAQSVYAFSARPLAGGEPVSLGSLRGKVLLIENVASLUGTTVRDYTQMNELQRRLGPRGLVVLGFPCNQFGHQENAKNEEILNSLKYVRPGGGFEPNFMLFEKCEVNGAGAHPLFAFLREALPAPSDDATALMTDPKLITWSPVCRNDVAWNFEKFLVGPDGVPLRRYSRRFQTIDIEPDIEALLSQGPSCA
Nicotinamide N-methyltransferase (Homo sapiens), sequence (P40261 whole entry, looked up): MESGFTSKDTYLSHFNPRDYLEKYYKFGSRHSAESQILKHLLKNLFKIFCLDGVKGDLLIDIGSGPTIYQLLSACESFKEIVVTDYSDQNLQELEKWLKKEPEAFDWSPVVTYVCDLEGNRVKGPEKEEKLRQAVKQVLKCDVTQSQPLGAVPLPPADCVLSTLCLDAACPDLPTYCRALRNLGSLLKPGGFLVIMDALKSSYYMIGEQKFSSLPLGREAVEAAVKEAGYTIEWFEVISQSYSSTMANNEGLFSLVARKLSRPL
Cytochrome P450 3A4 (Homo sapiens), sequence (P08684 whole entry, looked up): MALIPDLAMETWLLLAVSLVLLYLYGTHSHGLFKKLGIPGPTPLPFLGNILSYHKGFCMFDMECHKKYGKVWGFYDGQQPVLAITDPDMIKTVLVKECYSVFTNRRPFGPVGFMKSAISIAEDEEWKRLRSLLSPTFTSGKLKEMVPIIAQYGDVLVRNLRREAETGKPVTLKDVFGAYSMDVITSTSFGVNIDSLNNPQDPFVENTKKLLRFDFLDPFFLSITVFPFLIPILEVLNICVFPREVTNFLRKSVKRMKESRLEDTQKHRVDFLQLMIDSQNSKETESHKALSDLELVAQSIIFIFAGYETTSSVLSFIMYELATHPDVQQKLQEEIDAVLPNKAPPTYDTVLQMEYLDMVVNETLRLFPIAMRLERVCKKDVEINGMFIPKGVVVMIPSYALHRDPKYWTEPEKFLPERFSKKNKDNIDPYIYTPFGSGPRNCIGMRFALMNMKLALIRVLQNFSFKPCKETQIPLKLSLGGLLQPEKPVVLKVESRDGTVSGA
DNA dC->dU-editing enzyme APOBEC-3G (Homo sapiens), sequence (Q9HC16 whole entry, looked up): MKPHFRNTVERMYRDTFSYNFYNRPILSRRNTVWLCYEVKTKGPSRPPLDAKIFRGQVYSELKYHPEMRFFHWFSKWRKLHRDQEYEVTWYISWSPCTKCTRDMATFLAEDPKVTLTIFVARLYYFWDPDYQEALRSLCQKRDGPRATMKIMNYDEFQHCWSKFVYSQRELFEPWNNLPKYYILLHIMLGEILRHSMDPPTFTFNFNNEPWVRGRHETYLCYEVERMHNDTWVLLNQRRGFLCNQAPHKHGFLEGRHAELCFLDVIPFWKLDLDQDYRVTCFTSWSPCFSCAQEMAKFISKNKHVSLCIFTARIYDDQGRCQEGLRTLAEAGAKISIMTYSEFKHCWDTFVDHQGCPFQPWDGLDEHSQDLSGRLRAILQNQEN
Cytochrome P450 2C19 (Homo sapiens), sequence (P33261 whole entry, looked up): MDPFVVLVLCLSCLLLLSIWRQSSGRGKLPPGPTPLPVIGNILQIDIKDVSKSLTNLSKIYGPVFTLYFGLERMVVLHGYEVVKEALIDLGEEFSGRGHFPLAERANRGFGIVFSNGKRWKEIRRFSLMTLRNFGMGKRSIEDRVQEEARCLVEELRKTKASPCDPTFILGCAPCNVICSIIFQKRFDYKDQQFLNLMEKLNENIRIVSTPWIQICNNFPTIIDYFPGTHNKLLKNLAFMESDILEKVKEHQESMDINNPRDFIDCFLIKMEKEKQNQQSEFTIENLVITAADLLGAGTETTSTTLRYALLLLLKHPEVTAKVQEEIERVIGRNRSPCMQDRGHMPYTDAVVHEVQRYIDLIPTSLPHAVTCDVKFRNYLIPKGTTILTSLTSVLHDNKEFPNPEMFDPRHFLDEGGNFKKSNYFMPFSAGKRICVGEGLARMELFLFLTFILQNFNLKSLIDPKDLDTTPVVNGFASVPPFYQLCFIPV
Cytochrome P450 1A2 (Homo sapiens), sequence (P05177 whole entry, looked up): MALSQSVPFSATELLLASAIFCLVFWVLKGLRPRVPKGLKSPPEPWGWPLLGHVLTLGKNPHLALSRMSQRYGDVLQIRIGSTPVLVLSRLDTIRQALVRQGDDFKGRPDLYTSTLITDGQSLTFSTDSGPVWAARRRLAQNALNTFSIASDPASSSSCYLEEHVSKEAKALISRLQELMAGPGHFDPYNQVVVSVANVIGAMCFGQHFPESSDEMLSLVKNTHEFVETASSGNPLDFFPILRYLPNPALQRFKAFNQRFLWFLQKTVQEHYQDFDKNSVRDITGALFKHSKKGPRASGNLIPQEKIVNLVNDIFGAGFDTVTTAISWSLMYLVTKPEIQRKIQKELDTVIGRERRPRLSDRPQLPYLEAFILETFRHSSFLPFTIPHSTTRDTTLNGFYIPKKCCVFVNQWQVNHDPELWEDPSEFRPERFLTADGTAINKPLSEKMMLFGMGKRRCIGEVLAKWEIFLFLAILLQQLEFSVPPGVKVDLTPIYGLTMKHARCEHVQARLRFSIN
Cytochrome P450 2D6 (Homo sapiens), sequence (P10635 whole entry, looked up): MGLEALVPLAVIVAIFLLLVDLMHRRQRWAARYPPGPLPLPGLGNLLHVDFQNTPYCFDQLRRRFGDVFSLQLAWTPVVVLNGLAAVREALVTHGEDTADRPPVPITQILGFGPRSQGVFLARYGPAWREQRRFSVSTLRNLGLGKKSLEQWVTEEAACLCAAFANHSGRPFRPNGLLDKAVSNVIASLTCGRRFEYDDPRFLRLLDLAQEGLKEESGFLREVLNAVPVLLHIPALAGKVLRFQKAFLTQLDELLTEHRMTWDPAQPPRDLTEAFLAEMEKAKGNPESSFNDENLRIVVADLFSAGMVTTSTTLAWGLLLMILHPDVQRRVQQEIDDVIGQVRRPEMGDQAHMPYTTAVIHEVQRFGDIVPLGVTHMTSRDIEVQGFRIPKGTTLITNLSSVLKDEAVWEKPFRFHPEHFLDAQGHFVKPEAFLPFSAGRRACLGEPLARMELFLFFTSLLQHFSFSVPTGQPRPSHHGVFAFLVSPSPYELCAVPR

As to `CC(C)OCCCn1c(=O)c2ccccc2n2c(CCC(=O)N3CCN(c4cccc(Cl)c4)CC3)nnc12`, the activity in [1] was 0.543%; in [3], -39.1%; in experiment [4], -4.41%. Besides, in experiment [2], the activity change, negative = inhibition turned out to be 0%.

For `Cc1c(O)cc(O)c2c(=O)c(O)c(-c3ccc(O)c(O)c3)oc12`, the activity in experiment [1] was -46.7%; in experiment [3], -19.4%; in [4] it was -17.7%. Also, in experiment [2], the Potency is 24.1 µM (active).

For the compound `c1ccc(CO[C@H]2COCCN(c3nc4ccccc4o3)C2)cc1`, the activity in experiment [1] was 1.17%; in experiment [3], -5.26%; in [4] it was -0.271%. Further, in experiment [2], the activity change, negative = inhibition was 2.9% [at 85.7 µM].

For `COc1cc2nc(N3CCCCC3)nc(NC3CCN(C)CC3)c2cc1OC`, the activity in [1] is 1.4%; in experiment [3], -11.7%; in experiment [4], -7.42%. Also, the activity change, negative = inhibition in experiment [2] amounted to 3.17%. Also, the Potency in [5] is 18 µM (active).

Turning to `COC(=O)[C@H](CCSC)NC(=O)c1ccc(NC[C@@H](N)CS)cc1-c1ccccc1`, the Potency entry in [6] is “inactive”.

As to `COc1ccc2cc(CNc3ccc(C)cc3)c(=O)n(CC(=O)Nc3cccc(C(F)(F)F)c3)c2c1`, the activity in [1] was -6.71%; in [3], -13.5%; in experiment [4], -7.35%. Besides, in experiment [2], the activity change, negative = inhibition is -9.44%. In [5], the Potency entry is “inactive”.

Take `CNC(=O)[C@@H](NC(=O)[C@H](CCCc1ccccc1)[C@H](C)N(O)C=O)C(C)(C)C`: in experiment [6], the Potency entry is “inactive”.

`CC(=O)N1CCC(C(=O)N(CCCN2CCC(Cc3ccc(C(N)=O)cc3)CC2)c2ccc(C)c(Cl)c2)CC1`: in [6], the Potency result is “inactive”.

As for `CC(C)C1=C2[C@H]3CC[C@@H]4[C@@]5(C)CC[C@H](OC(=O)CC(C)(C)C(=O)O)C(C)(C)[C@@H]5CC[C@@]4(C)[C@]3(C)CC[C@@]2([C@@H](O)CN(CCN(C)C)Cc2ccc(Cl)cc2)CC1=O`, in [6], the Potency entry is “inactive”.

As to `O=C(c1ccc2c(=O)nc3c(-c4ccc(Cl)cc4)n[nH]n3c2c1)N1CCN(Cc2ccccc2)CC1`, the activity in experiment [1] was -8.28%; in experiment [3] it was -22.4%; in experiment [4], -11.1%. Moreover, the activity change, negative = inhibition in experiment [2] came out at 1.01%.

On to `COc1cc2nc(N3CCCCC3)nc(NC3CCN(Cc4ccccc4)CC3)c2cc1OC`, for which the figures for the activity in [1], in [3] and in experiment [4] were 11.8%, -38.9% and 1.57%, respectively. The values for the Potency in [2] and in [5] were 0.968 µM (active) and 16.1 µM (active), respectively.

As to `CCNC(=O)c1cc2c(-c3cc(C(C)(C)O)ccc3Oc3c(C)cc(F)cc3C)cn(C)c(=O)c2[nH]1`, the Potency entry in [6] is “inactive”.

Regarding `Cc1ccccc1Sc1ccc(/C=C2\SC(=S)NC2=O)cc1[N+](=O)[O-]`, the activity is -5.04% in experiment [1], -72.5% in [3] and -30.1% in [4]. In addition, in experiment [2], the Potency is 42.9 µM (active). In addition, the Potency entry in experiment [5] was “inactive”.

Consider `COc1ccc(-c2oc3ccc(C)cc3c(=O)c2O)cc1OC`, for which the Potency in experiment [7] was 0.251 µM (active); in [8] it was > 46 µM (inactive); in [9], > 46 µM (inactive); in experiment [13], 3.98 µM (active). Moreover, the Potency result in experiment [10], in [11], in experiment [12], in [15] and in experiment [16] was “inactive” each time. Besides, the outcome in [14] and in experiment [17] was “inactive” throughout. Besides, the activity in [1] was -1%; in experiment [3], 1.6%; in [4], 4.32%. Besides, the activity change, negative = inhibition in [2] amounted to 0%.
